{"source": "PubChem BioAssay (NCI)", "note": "The panel holds about 83,000 compounds, 20% with a hit somewhere; the sample as a whole holds those more often.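 The endpoint reported here, percent growth, reads 100 for growth as untreated, 0 for no net growth and -100 for all cells dead.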 A number with no mark means an inactive call. The source made the active and inactive calls. How the source made its calls: active means growth percent below 10; inactive means the rest."}
{"tested_on": "786-0 renal", "test": "NCI-60 one-dose screen, 48 h (100 = growth as untreated, 0 = no growth, -100 = all killed)", "settings": "10 µM unless noted"}
{"compound": "COC(=O)/C=C/c1cc(O)c2oc(-c3ccc(O)c(O)c3)c(C(=O)OC)c2c1", "growth": "44.2%"}
{"compound": "CC(C)OC(=O)[C@H](C)N[P@@](=O)(OC[C@@]1(C)O[C@@H](n2cc(F)c(N)nc2=O)C[C@@H]1O[P@](=O)(N[C@@H](C)C(=O)OC(C)C)Oc1ccccc1)Oc1ccccc1", "growth": "104%"}
{"compound": "COc1cc2ncnc(Nc3ccc4c(cnn4C(=O)Nc4ccccc4)c3)c2cc1OC", "growth": "81.5%"}
{"compound": "Cc1nnc(/N=C2\\NC(=O)/C(=C/C=C/c3ccccc3)S2)s1", "growth": "66.9%"}
{"compound": "COC(c1ccccc1)C(Br)C(=O)c1ccccc1", "note": "(configuration not stated)", "growth": "92.2%"}
{"compound": "O=C1c2ccccc2CCc2ccccc21", "growth": "109%"}
{"compound": "COc1cc2ncnc(-n3ncc4cc(NC(=O)Nc5ccccc5)ccc43)c2cc1OC", "growth": "28%"}
{"compound": "COc1cc(-c2cc3cnccc3c3nc(N)c4ccncc4c23)cc(OC)c1OC", "growth": "24.8%"}
{"compound": "COc1cc(OC)c(NC(=O)n2ncc3cc(Nc4ncnc5ccccc45)ccc32)cc1Cl", "growth": "73.1%"}
{"compound": "COc1cc(OC)cc(-c2ccc(-c3ccc(C(=N)N)cc3)s2)c1", "growth": "-60.2% (active)"}
{"compound": "CC1(C)NCCC[C@]2(C)[C@H]3CC=C4[C@@H]5C[C@](C)(COC(=O)c6ccccc6C(=O)O)CC[C@]5(C)CC[C@@]4(C)[C@]3(C)CC[C@@H]12", "growth": "65.2%"}
{"compound": "Nc1ncn([C@@H]2O[C@H](CO)[C@@H](O)C2(F)F)c(=O)n1", "growth": "26.3%"}
{"compound": "CCOC(=O)c1cc(C(=O)c2ccc(Br)cc2)n2cc(C)cc(C)c12", "growth": "96.3%"}
{"compound": "Nc1nc2c(c3cnccc13)C(c1cccc(Br)c1)Cc1cnccc1-2", "note": "(configuration not stated)", "growth": "14.1%"}
{"compound": "O=C1/C(=C\\c2cn(-c3nc(N4CCOCC4)nc(N4CCOCC4)n3)c3ccccc23)c2ccccc2N1c1c(Cl)cccc1Cl", "growth": "29.5%"}
{"compound": "COc1cc2ncnc(-n3ncc4cc(NC(=O)Nc5ccc(Cl)c(C)c5)ccc43)c2cc1OC", "growth": "77.5%"}
{"compound": "CC1=C[C@@H]2c3c(c(O)c(O)c4oc5cc(O)cc(O)c5c(=O)c34)[C@@H](c3cc(O)c(O)c4oc5cc(O)cc(O)c5c(=O)c34)[C@@H]2C(C)(C)C1", "growth": "-40.3% (active)"}
{"compound": "N=C(N)c1ccc(-c2ccc(-c3cc(Cl)cc(Cl)c3)s2)cc1", "growth": "-73.3% (active)"}
{"compound": "COc1cc2ncnc(-n3ncc4cc(NC(=O)Nc5ccc(Cl)c(Cl)c5)ccc43)c2cc1OC", "growth": "-43.4% (active)"}
{"compound": "CC1=NN(c2cccc(Cl)c2)C(=O)/C1=C\\c1cn(-c2nc(N3CCOCC3)nc(N3CCOCC3)n2)c2ccccc12", "growth": "102%"}
{"compound": "O=C(Nc1ccccc1)Nc1ccc(Nc2ncnc3sc4c(c23)CCCC4)cc1", "growth": "110%"}
{"compound": "O=c1c(N=Nc2nccs2)c(-c2ccccc2)[nH]n1-c1nc(-c2ccccc2)cs1", "growth": "43.7%"}
{"compound": "Cc1ccc(OCCn2ccc(=O)n(CCOc3ccc(Cl)cc3C(=O)c3cc(C)cc(C)c3)c2=O)cc1", "growth": "57.4%"}
{"tested_on": "COLO 205 colon", "test": "NCI-60 one-dose screen, 48 h (100 = growth as untreated, 0 = no growth, -100 = all killed)", "settings": "10 µM unless noted"}
{"compound": "Cn1c2c(cc(S(=O)(=O)c3ccccc3)c1=O)CCc1c-2cnn1-c1ccc(Cl)cc1", "growth": "77.5%"}
{"compound": "COc1cc(/C=C/C(=O)c2ccc(F)cc2)ccc1OCCCCOc1cc2c(cc1OC)C(=O)N1CCCC1C=N2", "note": "(configuration not stated)", "growth": "-45.2% (active)"}
{"compound": "COC1=CC(c2ccc[nH]2)=N/C1=C\\c1[nH]c(C)c(C(=O)CCCCC(=O)NC(C)(C)C)c1C", "growth": "44.4%"}
{"compound": "CCOP1(=O)CC(C)=C(Cl)C(P(=O)(O)O)C1", "note": "(configuration not stated)", "growth": "110%"}
{"tested_on": "DU-145 prostate", "test": "NCI-60 one-dose screen, 48 h (100 = growth as untreated, 0 = no growth, -100 = all killed)", "settings": "10 µM unless noted"}
{"compound": "C/C(CCC(=O)O)=N/Nc1ccc([N+](=O)[O-])cc1", "growth": "82.2%"}
{"compound": "Nc1nc2c(c3ncncc13)C(c1cccc(C(F)(F)F)c1)Cc1ncncc1-2", "note": "(configuration not stated)", "growth": "15.6%"}
{"compound": "COc1ccc(-c2nc(SCC(C)C)nc(Nc3ccc([N+](=O)[O-])cc3)c2C#N)cc1", "growth": "107%"}
{"compound": "Cn1c2c(cc(S(=O)(=O)c3ccccc3)c1=O)CCc1c-2cnn1-c1ccc(Cl)cc1", "growth": "8.78% (active)"}
{"compound": "Nc1nc2c(c3cnccc13)C(c1cccc(Cl)c1)Cc1cnccc1-2", "note": "(configuration not stated)", "growth": "10.7%"}
{"compound": "CCCCCSc1ccc2nc(NC(=O)OCCC)sc2c1", "growth": "43.2%"}
{"compound": "CCCCCSc1ccc2nc(NC(=O)OCC)sc2c1", "growth": "22.8%"}
{"compound": "Cc1c(Cc2ccccc2)c(=O)oc2c(C)c(OCc3n[nH]c(=S)o3)ccc12", "growth": "19.4%"}
{"compound": "CCOC(=O)c1c(C)oc2ncnc(Nc3ccc(C(=O)NCCc4ccccc4)cc3)c12", "growth": "82.1%"}
{"compound": "COc1cc(/C=C/C(=O)c2ccc(F)cc2)ccc1OCCCCOc1cc2c(cc1OC)C(=O)N1CCCC1C=N2", "note": "(configuration not stated)", "growth": "-72.1% (active)"}
{"compound": "C=C(C)[C@@H]1CC[C@]2(COC(=O)c3ccccc3C(=O)O)CC[C@]3(C)[C@H](CC[C@@H]4[C@@]5(C)CCCNC(C)(C)[C@@H]5CC[C@]43C)[C@@H]12", "growth": "65.9%"}
{"compound": "O=C(CCCC(=O)Nc1ccc(Cn2nnc3cc(Cl)c(Cl)cc32)cc1)Nc1ccc(CN2N=NC3C=C(Cl)C(Cl)=CC32)cc1", "note": "(configuration not stated)", "growth": "93.3%"}
{"compound": "CCS(=O)(=O)OCCO[C@H]1Cc2cc3ccc(=O)oc3cc2OC1(C)C", "growth": "103%"}
{"compound": "O=C1Nc2ccccc2/C1=C/c1cn(CC(O)Cn2cc(/C=C3\\C(=O)Nc4ccccc43)c3ccccc32)c2ccccc12", "note": "(configuration not stated)", "growth": "-90.5% (active)"}
{"compound": "COC(=O)Nc1nc2ccc(C(=O)c3ccccc3N(C)C3COC3)cc2[nH]1", "growth": "33.7%"}
{"compound": "COC(=O)/C=C/c1cc(O)c2oc(-c3ccc(O)c(O)c3)c(C(=O)OC)c2c1", "growth": "17.5%"}
{"compound": "CC(C)OC(=O)[C@H](C)N[P@@](=O)(OC[C@@]1(C)O[C@@H](n2cc(F)c(N)nc2=O)C[C@@H]1O[P@](=O)(N[C@@H](C)C(=O)OC(C)C)Oc1ccccc1)Oc1ccccc1", "growth": "103%"}
{"compound": "COc1cc2ncnc(Nc3ccc4c(cnn4C(=O)Nc4ccccc4)c3)c2cc1OC", "growth": "89.3%"}
{"compound": "Cc1nnc(/N=C2\\NC(=O)/C(=C/C=C/c3ccccc3)S2)s1", "growth": "57.5%"}
{"compound": "COC(c1ccccc1)C(Br)C(=O)c1ccccc1", "note": "(configuration not stated)", "growth": "116%"}
{"compound": "O=C1c2ccccc2CCc2ccccc21", "growth": "104%"}
{"compound": "COc1cc2ncnc(-n3ncc4cc(NC(=O)Nc5ccccc5)ccc43)c2cc1OC", "growth": "10.5%"}
{"compound": "COc1cc(-c2cc3cnccc3c3nc(N)c4ccncc4c23)cc(OC)c1OC", "growth": "62.3%"}
{"compound": "COc1cc(OC)c(NC(=O)n2ncc3cc(Nc4ncnc5ccccc45)ccc32)cc1Cl", "growth": "56.9%"}
{"compound": "COc1cc(OC)cc(-c2ccc(-c3ccc(C(=N)N)cc3)s2)c1", "growth": "-90.6% (active)"}
{"compound": "CC1(C)NCCC[C@]2(C)[C@H]3CC=C4[C@@H]5C[C@](C)(COC(=O)c6ccccc6C(=O)O)CC[C@]5(C)CC[C@@]4(C)[C@]3(C)CC[C@@H]12", "growth": "79.3%"}
{"compound": "Nc1ncn([C@@H]2O[C@H](CO)[C@@H](O)C2(F)F)c(=O)n1", "growth": "43.5%"}
{"compound": "CCOC(=O)c1cc(C(=O)c2ccc(Br)cc2)n2cc(C)cc(C)c12", "growth": "100%"}
{"compound": "Nc1nc2c(c3cnccc13)C(c1cccc(Br)c1)Cc1cnccc1-2", "note": "(configuration not stated)", "growth": "11.4%"}
{"compound": "O=C1/C(=C\\c2cn(-c3nc(N4CCOCC4)nc(N4CCOCC4)n3)c3ccccc23)c2ccccc2N1c1c(Cl)cccc1Cl", "growth": "57.1%"}
{"compound": "COc1cc2ncnc(-n3ncc4cc(NC(=O)Nc5ccc(Cl)c(C)c5)ccc43)c2cc1OC", "growth": "101%"}
{"compound": "CC1=C[C@@H]2c3c(c(O)c(O)c4oc5cc(O)cc(O)c5c(=O)c34)[C@@H](c3cc(O)c(O)c4oc5cc(O)cc(O)c5c(=O)c34)[C@@H]2C(C)(C)C1", "growth": "20.7%"}
{"compound": "N=C(N)c1ccc(-c2ccc(-c3cc(Cl)cc(Cl)c3)s2)cc1", "growth": "-89.8% (active)"}
{"compound": "COc1cc2ncnc(-n3ncc4cc(NC(=O)Nc5ccc(Cl)c(Cl)c5)ccc43)c2cc1OC", "growth": "1.5% (active)"}
{"compound": "COC1=CC(c2ccc[nH]2)=N/C1=C\\c1[nH]c(C)c(C(=O)CCCCC(=O)NC(C)(C)C)c1C", "growth": "51.5%"}
{"compound": "CC1=NN(c2cccc(Cl)c2)C(=O)/C1=C\\c1cn(-c2nc(N3CCOCC3)nc(N3CCOCC3)n2)c2ccccc12", "growth": "106%"}
{"compound": "O=C(Nc1ccccc1)Nc1ccc(Nc2ncnc3sc4c(c23)CCCC4)cc1", "growth": "109%"}
{"compound": "O=c1c(N=Nc2nccs2)c(-c2ccccc2)[nH]n1-c1nc(-c2ccccc2)cs1", "growth": "43.8%"}
{"compound": "CCOP1(=O)CC(C)=C(Cl)C(P(=O)(O)O)C1", "note": "(configuration not stated)", "growth": "109%"}
{"compound": "Cc1ccc(OCCn2ccc(=O)n(CCOc3ccc(Cl)cc3C(=O)c3cc(C)cc(C)c3)c2=O)cc1", "growth": "73.3%"}
